A word on the inhibition: it is the relative decrease from the control value, in per cent.

These results are taken from PubChem BioAssay.

Experiment [1] can be described thus: rapamycin-like changes in RPL19A-GFP expression – cell-based, S. cerevisiae, multiplex flow cytometry, primary screen (AID 1862; in the data active = percent of DMSO control GFP below about 86%;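 also: lower values mimic rapamycin by blocking the RPL19A rise seen in DMSO cells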). To be noted: S. cerevisiae RPL19A-GFP strain, flow cytometry fluorescence, 3 h; at 10 µM; stronger effect = lower value.
Experiment [2] in a line: TOR pathway GLN3 branch reporter MEP2-GFP changes – S. cerevisiae, multiplex flow cytometry, primary screen (AID 1867;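 active = GFP response, as percent of the DMSO control, above the screen-wide mean plus 3 SD, about 139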;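 also: median GFP channel fluorescence of barcode-gated MEP2-GFP cells measured by flow cytometry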). To be noted: S. cerevisiae MEP2-GFP strain, 3 h, at 10 µM, stronger effect = higher value, 100% means same as DMSO wells.
The nature of experiment [3]: TOR pathway RTG branch CIT2 reporter changes – S. cerevisiae, GFP fusion, multiplex flow cytometry, primary screen (AID 1870).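 Also: barcoded CIT2-GFP strain pooled with four other GFP strains with rapamycin as positive control; median GFP fluorescence per well over plate mean of DMSO wells so 100% = DMSO.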 To be noted: S. cerevisiae CIT2-GFP expression, 3 h, at 10 µM, stronger effect = higher value.
A short description of experiment [4]: TOR pathway LAP4-GFP level changes – S. cerevisiae, multiplex flow cytometry, primary screen (AID 1873;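 active = GFP signal, as percent of the solvent control, above the screen mean plus 3 SD, about 149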). To be noted: S. cerevisiae LAP4-GFP expression, 3 h, at 10 µM, stronger effect = higher value.
The nature of experiment [5]: reduced mouse 2C T cell binding to pMHC/ICAM-1 vesicles – MLPCN validation set, flow cytometry, LFA-1/ICAM-1 modulator project, pilot screen (AID 2523;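 active = response below a set limit, under 55% cells CD8-positive and vesicle-bound, and CD8 cells' 90th-percentile brightness under 279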;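 as to vesicle binding response: mean PE anti-B7-1 fluorescence of CD8+ cells relative to row control; 100% = QL9-loaded vesicles with DMSO vehicle in the same plate row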). The following applies: 2C mouse CD8+ T cells, at 7 µM, stronger effect = lower value; double positive events: measured here: CD8+/vesicle+ event percentage. For orientation: A flow cytometer gives signals particle by particle.
For experiment [6], the target named is Integrin beta-1 (Homo sapiens) + Integrin alpha-4 (Homo sapiens) (UniProt P13612+P05556). Kind of experiment: alpha4beta1 integrin LIBS antibody binding reduction – U937 cells, HUTS-21 mAb, flow cytometry, validation set, VLA-4 allosteric modulator project, pilot screen (AID 2674;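 active = inhibition above 50%, about 3 SD of the validation set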;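 also: antibody binding induced by the VLA-4 ligand LDV present at three times its Kd; 0% = LDV ligand with antibody and no compound and 100% = antibody without LDV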). The following applies: HUTS-21 LIBS mAb binding, at 6.7 µM, stronger effect = higher value, binding induced by LDV ligand.

Experiment [7] in a line: calorie-restriction mimetic ROS inhibitors, yeast – validation compound set, pilot screen (AID 2706;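 active = superoxide response below 65% of plate, a cut near 3 SD across the whole screen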;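 also: yeast exposed to compound for one week at 30 degrees C before staining; 100% = mean of all compound wells on the same plate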). The following applies: S. cerevisiae aging, superoxide DHE fluorescence; at 10 µM, stronger effect = lower value.
Experiment [8] has as its target Beta-adrenergic receptor kinase 1 (Homo sapiens) (UniProt P25098). The experiment in a line: GRK2 binders displacing RNA aptamer, biochemical, validation, human GRK2, bead flow cytometry (AID 488806;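 active = aptamer binding inhibition above 30%, about 3 SD of noise from non-fluorescent compounds; inactive = inhibition at or below 30%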). To be noted: bead-bound GRK2, FAM-aptamer displacement, at 10 µM, stronger effect = higher value.
Experiment [9] has as its target Beta-2 adrenergic receptor (Homo sapiens) (UniProt P07550). Kind of experiment: agonist-induced loss of surface beta2AR – cell-based, FAP fluorogen, flow cytometry, validation set, pilot screen (AID 504459;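 active = percent response above 42, roughly 3 SD of non-fluorescent test compounds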;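 also: agonist-driven loss of surface beta2AR via internalization measured by FAP dye flow cytometry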). The following applies: Am2.2-beta2AR cells, at 10 µM, stronger effect = higher value.
Experiment [10] concerns the target AP-2 complex subunit beta (Homo sapiens) (UniProt P63010). The experiment in a line: beta-arrestin/AP2 interaction blockers – biochemical, validation set, GST-AP2 beads, flow cytometry, pilot screen (AID 504541;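 active = inhibition above 54%, about 3 SD of non-fluorescent compounds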;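 also: AP2 carries R879A mutation and is captured from E. coli lysate; bead-bound FITC arrestin peptide fluorescence measuring arrestin peptide binding to AP2; 0% = DMSO wells and 100% = excess unlabeled arrestin peptide control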). The following applies: FITC arrestin peptide, at 10 µM, stronger effect = higher value, AP2 beta2 appendage fragment, R879A mutant.
Experiment [11] in a line: cytosolic pH regulators acting via V-ATPase – S. cerevisiae, pHLuorin, HTS validation (AID 504600; in the data active = response above about 15%;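 also: plate controls were DMSO for no effect and reference compound for full effect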). To be noted: V-ATPase proton transport, at 10 µM, stronger effect = higher value.
Experiment [12] concerns anti-desmoglein-3 scFv antibody binding to human DSG3. Kind of experiment: blockers of pathogenic pemphigus antibody–desmoglein-3 binding – biochemical, validation compound set, bead-based, flow cytometry, pilot screen (AID 588368;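 active = binding below the plate cutoff, the plate median minus 3 SD, with a reading above zero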;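 also: signal is the median channel fluorescence of bead-bound GFP antibody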). The following applies: Protein G beads, DSG3-Fc, scFv-GFP binding, at 10 µM, stronger effect = lower value.
The nature of experiment [13]: Nile Red efflux blockade in pump-expressing yeast – validation compound set, multiplex, phenotypic, pilot screen (AID 588506;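 active = efflux inhibition above 0.42, the validation set average plus 4 SD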;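 also: Nile Red retained in cells so higher fluorescence means more efflux inhibition; 0 = negative control wells and 1 = enniatin B 25 µM full block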). To be noted: S. cerevisiae pump-expressing triplex, Nile Red efflux flow cytometry; at 10 µM; stronger effect = higher value; the pumps come from Candida albicans.
Experiment [14] has as its target ATP-binding cassette sub-family B member 6 (Homo sapiens) (UniProt Q9NP58). Kind of experiment: blockers of ABCB6-driven porphyrin uptake – K562-ABCB6 cells, flow cytometry, validation set, pilot screen (AID 588550;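 active = inhibition above the screen-wide mean plus 3 SD, about 51%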;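 also: 0% = DMSO wells and 100% = benzethonium chloride 70 µM positive control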). The following applies: K562-ABCB6 porphyrin accumulation, 1 h, at 10 µM, stronger effect = higher value.
Experiment [15] in a line: AML differentiation inducers, ER-HoxA9 marrow cells – cell-based, GFP/MAC1 double positive, flow cytometry, validation set, primary screen (AID 588685;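 active = differentiation response of at least 50%, scaled between solvent and reference control, from cells with both markers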;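 also: compound exposure lasts four days before antibody staining and flow analysis; 0% = DMSO wells and 100% = 5 µM fulvestrant positive control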). The following applies: stronger effect = higher value, normalized: vehicle 0, fulvestrant 100.
A short description of experiment [16]: yeast AGP1-GFP level changes, GLN3 branch – cell-based, multiplex flow cytometry, S. cerevisiae, primary screen (AID 1887;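 active = GFP signal above the screen-wide mean plus 3 SD, that is over about 124.5% of the solvent control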;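 also: AGP1-GFP fusion strain of S. cerevisiae within a five-strain barcoded multiplex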). The following applies: 3 h, at 10 µM, stronger effect = higher value.

Results filed as inconclusive are left out. Active and inactive are the calls of the source.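 The calls were made as follows, unless noted: active = percent response above a set limit, the screen-wide mean plus 3 SD (cut at about 130% in these data); inactive = the rest.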

Chain of AP-2 complex subunit beta (Homo sapiens) (P63010 whole entry, looked up, the tested form may be a part, one chain of several): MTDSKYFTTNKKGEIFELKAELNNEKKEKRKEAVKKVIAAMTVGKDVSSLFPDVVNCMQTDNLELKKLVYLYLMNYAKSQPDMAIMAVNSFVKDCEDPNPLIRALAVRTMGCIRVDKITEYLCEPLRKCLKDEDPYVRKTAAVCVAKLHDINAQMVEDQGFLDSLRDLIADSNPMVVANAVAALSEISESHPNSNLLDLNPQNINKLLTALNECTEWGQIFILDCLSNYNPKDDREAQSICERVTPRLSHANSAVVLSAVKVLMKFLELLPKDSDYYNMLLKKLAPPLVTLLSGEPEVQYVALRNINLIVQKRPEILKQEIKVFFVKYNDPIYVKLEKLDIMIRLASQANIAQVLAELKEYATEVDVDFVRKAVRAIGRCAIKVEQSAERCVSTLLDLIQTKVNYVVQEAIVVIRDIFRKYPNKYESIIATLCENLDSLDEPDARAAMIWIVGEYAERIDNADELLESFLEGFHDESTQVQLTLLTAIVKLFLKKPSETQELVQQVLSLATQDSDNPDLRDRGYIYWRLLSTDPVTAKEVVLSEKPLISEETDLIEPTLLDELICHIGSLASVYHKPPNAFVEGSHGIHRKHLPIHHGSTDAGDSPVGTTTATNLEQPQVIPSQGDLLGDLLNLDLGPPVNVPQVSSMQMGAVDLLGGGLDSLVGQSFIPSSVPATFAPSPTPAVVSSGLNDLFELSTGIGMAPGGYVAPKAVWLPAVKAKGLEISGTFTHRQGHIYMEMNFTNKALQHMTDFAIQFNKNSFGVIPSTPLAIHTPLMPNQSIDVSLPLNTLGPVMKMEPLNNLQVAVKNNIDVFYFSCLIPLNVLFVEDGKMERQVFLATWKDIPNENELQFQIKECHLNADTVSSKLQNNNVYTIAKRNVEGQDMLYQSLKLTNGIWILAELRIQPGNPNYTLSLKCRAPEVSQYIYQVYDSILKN
Chain of ATP-binding cassette sub-family B member 6 (Homo sapiens) (Q9NP58 whole entry, looked up): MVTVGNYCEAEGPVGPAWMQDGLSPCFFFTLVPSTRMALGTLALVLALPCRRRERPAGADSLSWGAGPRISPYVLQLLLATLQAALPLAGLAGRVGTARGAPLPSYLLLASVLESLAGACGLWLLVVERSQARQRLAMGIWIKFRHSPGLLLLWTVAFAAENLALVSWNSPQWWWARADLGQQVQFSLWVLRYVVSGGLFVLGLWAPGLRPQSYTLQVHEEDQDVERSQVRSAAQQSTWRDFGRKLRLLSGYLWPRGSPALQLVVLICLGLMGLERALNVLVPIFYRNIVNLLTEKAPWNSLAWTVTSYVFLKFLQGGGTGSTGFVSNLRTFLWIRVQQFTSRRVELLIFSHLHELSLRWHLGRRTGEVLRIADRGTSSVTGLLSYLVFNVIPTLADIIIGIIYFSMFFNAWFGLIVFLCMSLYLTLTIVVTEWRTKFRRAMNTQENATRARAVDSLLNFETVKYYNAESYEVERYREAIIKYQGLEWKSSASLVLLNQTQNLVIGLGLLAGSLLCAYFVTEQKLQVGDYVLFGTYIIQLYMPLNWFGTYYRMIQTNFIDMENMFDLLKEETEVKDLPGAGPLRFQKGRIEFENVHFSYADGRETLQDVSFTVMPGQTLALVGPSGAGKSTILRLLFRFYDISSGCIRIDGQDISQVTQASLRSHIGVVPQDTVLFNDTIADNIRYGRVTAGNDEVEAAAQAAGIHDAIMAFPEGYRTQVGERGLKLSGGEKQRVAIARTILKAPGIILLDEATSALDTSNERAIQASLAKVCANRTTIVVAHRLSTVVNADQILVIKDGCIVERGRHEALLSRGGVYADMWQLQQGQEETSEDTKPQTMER
Chain of Beta-2 adrenergic receptor (Homo sapiens) (P07550 whole entry, looked up): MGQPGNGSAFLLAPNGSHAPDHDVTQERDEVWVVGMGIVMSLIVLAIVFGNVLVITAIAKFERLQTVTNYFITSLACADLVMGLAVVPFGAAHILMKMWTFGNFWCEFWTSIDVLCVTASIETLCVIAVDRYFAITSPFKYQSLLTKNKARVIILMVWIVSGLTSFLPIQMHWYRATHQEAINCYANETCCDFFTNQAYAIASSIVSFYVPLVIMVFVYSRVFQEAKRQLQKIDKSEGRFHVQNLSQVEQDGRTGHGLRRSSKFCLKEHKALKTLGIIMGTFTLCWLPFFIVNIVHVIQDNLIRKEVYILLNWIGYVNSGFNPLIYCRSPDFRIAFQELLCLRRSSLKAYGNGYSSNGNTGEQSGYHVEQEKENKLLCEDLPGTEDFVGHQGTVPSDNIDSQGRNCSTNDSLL
Chain of Beta-adrenergic receptor kinase 1 (Homo sapiens) (P25098 whole entry, looked up): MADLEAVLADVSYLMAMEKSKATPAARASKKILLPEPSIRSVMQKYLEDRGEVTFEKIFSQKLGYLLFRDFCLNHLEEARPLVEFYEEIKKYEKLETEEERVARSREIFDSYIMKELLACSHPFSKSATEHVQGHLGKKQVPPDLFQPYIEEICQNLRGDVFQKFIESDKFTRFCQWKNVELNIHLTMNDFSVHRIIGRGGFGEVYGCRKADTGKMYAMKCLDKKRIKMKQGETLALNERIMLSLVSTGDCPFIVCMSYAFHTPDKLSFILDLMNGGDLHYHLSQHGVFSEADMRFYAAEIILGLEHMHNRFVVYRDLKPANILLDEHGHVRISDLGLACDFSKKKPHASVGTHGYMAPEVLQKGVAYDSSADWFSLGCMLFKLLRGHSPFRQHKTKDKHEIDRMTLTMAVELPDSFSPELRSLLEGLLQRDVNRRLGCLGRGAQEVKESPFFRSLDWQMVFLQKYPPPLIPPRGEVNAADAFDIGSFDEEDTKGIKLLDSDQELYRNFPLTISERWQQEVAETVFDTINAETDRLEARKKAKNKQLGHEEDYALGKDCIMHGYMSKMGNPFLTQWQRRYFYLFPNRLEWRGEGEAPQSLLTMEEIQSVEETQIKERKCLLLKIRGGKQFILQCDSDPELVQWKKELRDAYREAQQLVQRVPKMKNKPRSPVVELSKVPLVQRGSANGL
Chain of Integrin beta-1 (Homo sapiens) + Integrin alpha-4 (Homo sapiens) (P05556 whole entry, looked up): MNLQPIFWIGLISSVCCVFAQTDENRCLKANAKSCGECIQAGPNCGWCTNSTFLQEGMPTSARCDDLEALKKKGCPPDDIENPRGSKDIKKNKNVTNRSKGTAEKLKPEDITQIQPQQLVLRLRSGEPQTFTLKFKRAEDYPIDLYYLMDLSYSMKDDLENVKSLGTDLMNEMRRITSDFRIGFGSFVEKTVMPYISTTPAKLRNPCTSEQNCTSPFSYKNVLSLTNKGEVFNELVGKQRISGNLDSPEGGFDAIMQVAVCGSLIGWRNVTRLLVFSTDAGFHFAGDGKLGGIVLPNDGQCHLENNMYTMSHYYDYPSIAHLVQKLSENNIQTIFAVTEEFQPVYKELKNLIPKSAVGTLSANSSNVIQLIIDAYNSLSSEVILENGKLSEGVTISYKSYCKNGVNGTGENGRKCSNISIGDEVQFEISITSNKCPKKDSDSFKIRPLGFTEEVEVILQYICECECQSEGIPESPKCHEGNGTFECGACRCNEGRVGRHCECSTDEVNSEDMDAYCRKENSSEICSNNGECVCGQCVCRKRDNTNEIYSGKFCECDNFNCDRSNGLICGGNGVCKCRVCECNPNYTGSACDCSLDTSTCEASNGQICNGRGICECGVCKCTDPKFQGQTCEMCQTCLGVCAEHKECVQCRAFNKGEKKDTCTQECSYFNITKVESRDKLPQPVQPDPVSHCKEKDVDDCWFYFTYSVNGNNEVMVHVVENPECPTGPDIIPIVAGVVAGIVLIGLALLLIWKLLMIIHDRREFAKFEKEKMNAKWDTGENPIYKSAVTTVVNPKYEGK
Chain of Integrin beta-1 (Homo sapiens) + Integrin alpha-4 (Homo sapiens) (P13612 whole entry, looked up): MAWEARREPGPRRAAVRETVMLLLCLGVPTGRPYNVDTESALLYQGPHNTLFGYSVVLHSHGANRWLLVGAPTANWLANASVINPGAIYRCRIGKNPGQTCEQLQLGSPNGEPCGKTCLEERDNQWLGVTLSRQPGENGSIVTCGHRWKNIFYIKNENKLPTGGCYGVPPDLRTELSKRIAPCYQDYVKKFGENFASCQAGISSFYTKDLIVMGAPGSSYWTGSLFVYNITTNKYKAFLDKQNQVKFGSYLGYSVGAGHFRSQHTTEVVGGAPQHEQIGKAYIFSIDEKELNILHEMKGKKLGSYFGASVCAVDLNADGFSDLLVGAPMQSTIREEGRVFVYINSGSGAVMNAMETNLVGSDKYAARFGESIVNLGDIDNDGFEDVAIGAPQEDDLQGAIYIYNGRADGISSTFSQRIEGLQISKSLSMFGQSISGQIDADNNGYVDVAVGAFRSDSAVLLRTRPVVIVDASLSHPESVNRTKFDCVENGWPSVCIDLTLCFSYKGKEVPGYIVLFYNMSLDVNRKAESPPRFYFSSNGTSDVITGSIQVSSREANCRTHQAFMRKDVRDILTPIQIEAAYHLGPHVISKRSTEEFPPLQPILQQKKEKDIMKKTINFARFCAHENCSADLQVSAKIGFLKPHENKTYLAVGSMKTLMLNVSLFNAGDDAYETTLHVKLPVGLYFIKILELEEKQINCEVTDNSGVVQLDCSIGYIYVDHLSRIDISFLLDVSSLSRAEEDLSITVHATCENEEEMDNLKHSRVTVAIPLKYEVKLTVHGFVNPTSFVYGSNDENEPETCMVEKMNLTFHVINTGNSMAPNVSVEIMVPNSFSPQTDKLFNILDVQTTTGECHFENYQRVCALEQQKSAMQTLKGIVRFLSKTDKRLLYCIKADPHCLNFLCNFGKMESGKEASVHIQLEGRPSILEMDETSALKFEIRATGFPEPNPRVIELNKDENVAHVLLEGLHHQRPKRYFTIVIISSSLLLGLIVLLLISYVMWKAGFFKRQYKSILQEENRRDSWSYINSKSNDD

With `Cc1ccccc1NC(=O)C1c2ccccc2Oc2ccccc21`, the percent of DMSO control GFP in experiment [1] is 96.1% (inactive). The figures for the GFP response vs DMSO in experiment [2] and in experiment [4] were 120% (inactive) and 77.6% (inactive), respectively. The percent response of DMSO control in [3] is 110% (inactive). In experiment [5], this molecule came in with a double positive events of 65.5%. Also, the vesicle binding response in experiment [5] is 217% (inactive). Moreover, the inhibition in experiment [6] is 4.52% (inactive); in [10] it was -0.97% (inactive); in experiment [14] it was 12% (inactive). In experiment [7], the superoxide response (% of plate) is 86.5% (inactive). The aptamer binding inhibition in experiment [8] is 2% (inactive). Further, the response was -5.21% (inactive) in [9] and -0.9% (inactive) in experiment [11]. Further, in [12], the binding (% of control) was 105% (inactive). Besides, the efflux inhibition (fraction of control) in experiment [13] was 0.16 (inactive). Also, the differentiation response in experiment [15] was -4.09% (inactive).

Turning to `Cc1cc(C)c2c(CCl)cc(=O)oc2c1`, the percent of DMSO control GFP in experiment [1] is 98.7% (inactive). Besides, in experiment [3], the percent response of DMSO control was 107% (inactive). Further, the GFP response vs DMSO in experiment [4] is 127% (inactive). In addition, the GFP response, % of DMSO in [16] was 115% (inactive). This molecule had a double positive events in [5] of 60.3%. Besides, the vesicle binding response in [5] was 174% (inactive). The inhibition in experiment [6] is 33.8% (inactive); in experiment [10] it was 2.3% (inactive); in experiment [14], 4% (inactive). The superoxide response (% of plate) in experiment [7] was 93% (inactive). For the same molecule, the aptamer binding inhibition in experiment [8] was -2% (inactive). Moreover, the results for the response in [9] and in [11] were -0.73% (inactive) and 63.9% (active), respectively. In experiment [12], the binding (% of control) was 96.2% (inactive). In addition, the efflux inhibition (fraction of control) in experiment [13] was 0.08 (inactive). Besides, in [15], the differentiation response was 4.86% (inactive).

As to `COc1ccc(CCN(C)CC(=O)Nc2cc(C)nc3ccccc23)cc1OC`, the percent of DMSO control GFP in experiment [1] is 108% (inactive). Further, the percent response of DMSO control in experiment [3] was 104% (inactive). The GFP response vs DMSO in experiment [4] is 94% (inactive). For the same molecule, the GFP response, % of DMSO in experiment [16] is 94.9% (inactive). In experiment [5], the double positive events was found to be 71.8%. For the same molecule, the vesicle binding response in experiment [5] is 193% (inactive). In addition, the results for the inhibition in experiment [6], in experiment [10] and in experiment [14] were 10.5% (inactive), -0.03% (inactive) and 5% (inactive), respectively. Moreover, the superoxide response (% of plate) in [7] was 103% (inactive). The aptamer binding inhibition in [8] is 1% (inactive). Moreover, the response in experiment [9] is 7.03% (inactive); in [11] it was -0.15% (inactive). In experiment [12], the binding (% of control) is 96.8% (inactive). Moreover, in experiment [13], the efflux inhibition (fraction of control) is 0.05 (inactive). The differentiation response in [15] is 5.6% (inactive).

In the case of `OCCN(CCO)c1ccc2ccccc2c1`, the percent of DMSO control GFP in experiment [1] is 96.5% (inactive). Further, the percent response of DMSO control in [3] was 99.6% (inactive). Further, in [4], the GFP response vs DMSO was 96.5% (inactive). In addition, the GFP response, % of DMSO in experiment [16] is 98.9% (inactive). In [5], this molecule returned a double positive events of 66.7%. In experiment [5], the vesicle binding response is 267% (inactive). Besides, the inhibition in experiment [6] was 0.94% (inactive); in experiment [10] it was -3.97% (inactive); in experiment [14] it was 10% (inactive). In [7], the superoxide response (% of plate) is 98.1% (inactive). For the same molecule, the aptamer binding inhibition in [8] was 2% (inactive). Moreover, the figures for the response in experiment [9] and in experiment [11] were -2.38% (inactive) and 4.81% (inactive), respectively. Also, the binding (% of control) in experiment [12] was 103% (inactive). In addition, the efflux inhibition (fraction of control) in [13] is -0.21 (inactive). Moreover, the differentiation response in [15] is 5.6% (inactive).

For the molecule `CCCCC/C=C\C[C@H](O)/C=C/c1cccc(C[C@H](O)CCCCO)n1`, the percent of DMSO control GFP in experiment [1] is 97.9% (inactive). Further, the GFP response vs DMSO in [2] is 111% (inactive); in experiment [4], 75.9% (inactive). The percent response of DMSO control in experiment [3] is 111% (inactive). In experiment [5], this molecule returned a double positive events of 52.3%. In addition, the vesicle binding response in [5] was 41.1% (active). The figures for the inhibition in [6], in experiment [10] and in [14] were -3.24% (inactive), -4.61% (inactive) and 10% (inactive), respectively. In [7], the superoxide response (% of plate) was 116% (inactive). Further, the aptamer binding inhibition in [8] was 1% (inactive). In addition, the response in experiment [9] was -7.36% (inactive); in experiment [11], 1.37% (inactive). In addition, the binding (% of control) in [12] is 103% (inactive). Further, the efflux inhibition (fraction of control) in [13] is 0.16 (inactive). Further, the differentiation response in experiment [15] is -2.46% (inactive).
